Results published in PubChem BioAssay (NCATS).
Values joined by “and” are separate entries in the source; they are usually repeats but may differ in a detail not shown here. Equal entries are not always repeated. Results filed as inconclusive are left out. Active and inactive are the calls of the source. Calls come from the whole dose curve; as a rule, active = well fitted curve in the direction sought with a large enough effect; inconclusive = small, poorly fitted or top-dose-only effect, or another doubt; inactive = no such curve, though single readings can be large or run the other way.

Target: Hexokinase-4 (Homo sapiens) + Glucokinase regulatory protein (Homo sapiens) (UniProt P35557+Q14397)
Experiment: qHTS assay for inhibitors of recombinant human GCK-GKRP interaction: HTRF assay (AID 743207);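 note: 0% = DMSO with GCK present and -100% = DMSO wells lacking GCK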
Details: recombinant GCK-GKRP HTRF binding, 60 min; series mostly up to 57.5 µM; activity change, negative = inhibition: at the top concentration
Method in brief: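 HTRF binding of 5 nM GST-GCK and 5 nM FLAG-GKRP with 2 uM S6P in pH 7.1 Hepes buffer (MgCl2, KCl, DTT, Tween 20, BSA). Anti-FLAG XL665 and anti-GST donor added, 60 min at room temperature; 665/615 nm read, normalized to with- and without-GCK controls.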

Hexokinase-4 (Homo sapiens) + Glucokinase regulatory protein (Homo sapiens), sequence (P35557 whole entry, looked up): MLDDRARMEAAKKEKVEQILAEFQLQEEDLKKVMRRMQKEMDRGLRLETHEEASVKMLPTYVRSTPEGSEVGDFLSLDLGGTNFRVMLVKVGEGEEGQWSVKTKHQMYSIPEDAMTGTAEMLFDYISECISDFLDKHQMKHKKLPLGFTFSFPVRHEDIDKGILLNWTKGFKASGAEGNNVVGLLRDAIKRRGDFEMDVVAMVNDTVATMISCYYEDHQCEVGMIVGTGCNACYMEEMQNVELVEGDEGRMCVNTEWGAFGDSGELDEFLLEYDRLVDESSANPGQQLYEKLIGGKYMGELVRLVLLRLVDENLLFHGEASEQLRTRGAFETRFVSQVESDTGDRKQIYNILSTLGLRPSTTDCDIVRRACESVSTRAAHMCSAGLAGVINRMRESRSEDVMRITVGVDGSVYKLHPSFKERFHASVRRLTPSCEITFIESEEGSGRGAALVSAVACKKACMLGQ
Hexokinase-4 (Homo sapiens) + Glucokinase regulatory protein (Homo sapiens), sequence (Q14397 whole entry, looked up): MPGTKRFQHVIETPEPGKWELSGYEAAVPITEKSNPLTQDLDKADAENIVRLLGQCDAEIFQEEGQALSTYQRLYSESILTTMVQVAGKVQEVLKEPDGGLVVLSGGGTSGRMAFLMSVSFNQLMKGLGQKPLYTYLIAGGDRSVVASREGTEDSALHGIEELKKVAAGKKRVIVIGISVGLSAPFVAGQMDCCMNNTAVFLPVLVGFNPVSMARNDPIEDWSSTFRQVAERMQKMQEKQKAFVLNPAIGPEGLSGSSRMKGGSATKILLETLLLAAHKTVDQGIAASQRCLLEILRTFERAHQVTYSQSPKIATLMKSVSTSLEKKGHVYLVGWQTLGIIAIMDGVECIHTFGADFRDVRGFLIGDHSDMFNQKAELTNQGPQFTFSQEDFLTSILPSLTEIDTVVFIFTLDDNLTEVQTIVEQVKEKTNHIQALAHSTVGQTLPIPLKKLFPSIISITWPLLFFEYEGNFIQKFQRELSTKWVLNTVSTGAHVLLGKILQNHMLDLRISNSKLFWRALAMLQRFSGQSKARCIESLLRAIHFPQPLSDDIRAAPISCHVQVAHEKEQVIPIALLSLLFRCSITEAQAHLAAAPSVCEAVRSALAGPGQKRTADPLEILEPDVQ

SMILES | activity change, negative = inhibition
C=CCN(C1=NCCN1)c1c(Cl)cccc1Cl | 3.93% (inactive)
C[C@H](Cc1ccc2c(c1)OC(C(=O)O)(C(=O)O)O2)NC[C@H](O)c1cccc(Cl)c1 | 2.56% (inactive)
COc1ccc2[nH]c3c(c2c1)CCNC3 | -6.6% (inactive)
NC(CCCCCP(=O)(O)O)C(=O)O (stereo not given) | -3.53% (inactive)
CCCn1c(=O)c2[nH]c(C3CCCC3)nc2n(CCCOC(=O)c2ccc(S(=O)(=O)F)cc2)c1=O | 14.3% (inactive)
COc1ccc(OC)c(C(O)C(C)N)c1 (stereo not given) | 8.28% (inactive)
COC(=O)N1CCN(C(=O)Cc2ccc(Cl)c(Cl)c2)C(CN2CCCC2)C1 (stereo not given) | -4.88% (inactive)
CC(C)NP(=O)(NC(C)C)OP(=O)(NC(C)C)NC(C)C | 4.42% (inactive)
NC(=O)c1ccc(OCC(O)CN2CC=C(c3ccc(F)cc3)CC2)cc1 (stereo not given) | 4.2% (inactive)
N#C/C(=C/c1ccc(O)c(O)c1)C(N)=S | 3.8% (inactive)
NC(C(=O)O)c1cc(=O)[nH]o1 (stereo not given) | 5.81% (inactive)
C[C@@H]1O[C@@H](O[C@H]2C[C@@H](O)[C@]3(CO)[C@@H]4C(CC[C@]3(O)C2)[C@@]2(O)CC[C@H]([C@@H]3COC(=O)C3)[C@@]2(C)C[C@H]4O)[C@H](O)[C@H](O)[C@H]1O (stereo not given in full) | 5.56% (inactive)
COc1ccc2c(c1O)-c1cccc3c1[C@@H](C2)N(C)CC3 | 11% (inactive)
CC(C)(C)c1o[nH]c(=O)c1CC(N)C(=O)O (stereo not given) | 12.2% (inactive)
CN(C(=O)Cc1ccc(Cl)c(Cl)c1)C(CN1CCCC1)c1cccc(OCC(=O)O)c1 (stereo not given) | -6.15% (inactive)
CCCN1CC[C@@H]2c3cc(O)ccc3CC[C@@H]21 | -7.08% (inactive)
C[C@H](N)Cc1cccc(C(F)(F)F)c1 | -1% (inactive)
CN1CC[C@@]2(C)c3cc(OC(=O)Nc4ccccc4)ccc3N(C)[C@@H]12 | -3.22% (inactive)
CC(N)[C@H](O)c1ccc(O)c(O)c1 (stereo not given in full) | -8.07% (inactive)
C[N+](C)(C)CC#CCN1CCCC1=O | 2.95% (inactive)

SMILES | activity change, negative = inhibition
COc1ccc2c(c1)C13CCCCC1C(C2)N(C)CC3 (stereo not given) | 1.96% (inactive)
c1ccc2cc(CC3=NCCN3)ccc2c1 | -0.701% (inactive)
CC(N)Cc1c[nH]c2ccc(O)cc12 (stereo not given) | -8.48% (inactive)
NC(=O)COc1c(F)cc(SCCNS(=O)(=O)c2ccccc2)cc1F | 6.76% (inactive)
NCC(O)c1cc(O)c(O)cc1F (stereo not given) | -4.66% (inactive)
NC(=O)c1cc(N2CC2)c([N+](=O)[O-])cc1[N+](=O)[O-] | -3.2% (inactive)
N[C@@]1(C(=O)O)CC[C@@H](C(=O)O)C1 | 4.49% (inactive)
C=CCN1CC[C@]23c4c5ccc(O)c4O[C@H]2/C(=N/NC(=O)c2ccccc2)CC[C@@]3(O)[C@H]1C5 | 5.74% (inactive)
Ic1ccccc1CNC1C2CCN(CC2)C1C(c1ccccc1)c1ccccc1 (stereo not given) | -7.55% (inactive)
NCCc1c[nH]c2ccc(C(N)=O)cc12 | -6.8% (inactive)
C[N+]1(C)CCN(c2ccccc2)CC1 | 2.72% (inactive)
C=CCN1CCc2cccc3c2[C@H]1Cc1ccc(O)c(O)c1-3 | 8.76% (inactive)
CCCN(CCC)CCc1ccc(O)c(O)c1 | 2.05% (inactive)
CCCN1CCc2cc(O)cc3c2[C@H]1Cc1ccc(O)c(O)c1-3 | 1.41% (inactive)
C[N+]1(C)C2CCC1CC(OC(=O)c1c[nH]c3ccccc13)C2 (stereo not given) | -4.55% (inactive)
COc1ccc2[nH]cc(CCN)c2c1 | 17.2% (inactive)
C=CCN1CC[C@]23c4c5ccc(O)c4O[C@@H]2/C(=N/N=C2\CC[C@@]4(O)C6Cc7ccc(O)c8c7[C@@]4(CCN6CC=C)[C@@H]2O8)CC[C@@]3(O)C1C5 | 6.82% (inactive)
C=CCN1CCC23c4c5ccc(O)c4O[C@H]2C(=O)CC[C@@]3(O)C1C5 (stereo not given in full) | 3.44% (inactive)
NCCCP(=O)(O)O | 1.62% (inactive)
CCCN1CCC[C@@H](c2cccc(O)c2)C1 | -3.47% (inactive)

Tested on: not listed separately
Experiment: qHTS Assay for Identifying Gametocytocidal Compounds (AID 743244); note: potency is the fitted concentration of half-maximal effect;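 for max response: % is set by controls: 0 for no effect and ±100 for the full control effect; actives lower the fluorescent signal which means gametocytes are killed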
Details: P. falciparum 3D7 stage III-V gametocytes, alamarBlue, 72 h; max response: hits give low values
Method in brief: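 3D7 gametocytes, stages III–V, 20,000/well; cpd 72 h, 37 °C/5% CO2; + alamarBlue 24 h; fluor. Ex 525/Em 598.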

SMILES | max response | Potency
C=CCN(C1=NCCN1)c1c(Cl)cccc1Cl | -1.3% (inactive) and 35.7% (inactive) | 
C[C@H](Cc1ccc2c(c1)OC(C(=O)O)(C(=O)O)O2)NC[C@H](O)c1cccc(Cl)c1 | 13.1% (inactive) | 
COc1ccc2[nH]c3c(c2c1)CCNC3 | -9.37% (inactive) | 
NC(CCCCCP(=O)(O)O)C(=O)O (stereo not given) | -2.34% (inactive) | 
CCCn1c(=O)c2[nH]c(C3CCCC3)nc2n(CCCOC(=O)c2ccc(S(=O)(=O)F)cc2)c1=O | 11.9% (inactive) | 
COc1ccc(OC)c(C(O)C(C)N)c1 (stereo not given) | 11.7% (inactive) | 
COC(=O)N1CCN(C(=O)Cc2ccc(Cl)c(Cl)c2)C(CN2CCCC2)C1 (stereo not given) | 14.6% (inactive) | 
CC(C)NP(=O)(NC(C)C)OP(=O)(NC(C)C)NC(C)C | 7.64% (inactive) | 
NC(=O)c1ccc(OCC(O)CN2CC=C(c3ccc(F)cc3)CC2)cc1 (stereo not given) | 10.4% (inactive) | 
N#C/C(=C/c1ccc(O)c(O)c1)C(N)=S | 27.1% (inactive) | 
NC(C(=O)O)c1cc(=O)[nH]o1 (stereo not given) | 7.64% (inactive) | 
C[C@@H]1O[C@@H](O[C@H]2C[C@@H](O)[C@]3(CO)[C@@H]4C(CC[C@]3(O)C2)[C@@]2(O)CC[C@H]([C@@H]3COC(=O)C3)[C@@]2(C)C[C@H]4O)[C@H](O)[C@H](O)[C@H]1O (stereo not given in full) | 22.5% (inactive) | 
COc1ccc2c(c1O)-c1cccc3c1[C@@H](C2)N(C)CC3 | 27.6% (inactive) | 
CC(C)(C)c1o[nH]c(=O)c1CC(N)C(=O)O (stereo not given) | 2.4% (inactive) | 
CN(C(=O)Cc1ccc(Cl)c(Cl)c1)C(CN1CCCC1)c1cccc(OCC(=O)O)c1 (stereo not given) | 13% (inactive) | 
CCCN1CC[C@@H]2c3cc(O)ccc3CC[C@@H]21 | 20.4% (inactive) | 
C[C@H](N)Cc1cccc(C(F)(F)F)c1 | 11.9% (inactive) | 
CN1CC[C@@]2(C)c3cc(OC(=O)Nc4ccccc4)ccc3N(C)[C@@H]12 |  | 1.12 µM (active)
CC(N)[C@H](O)c1ccc(O)c(O)c1 (stereo not given in full) | 7.97% (inactive) | 
C[N+](C)(C)CC#CCN1CCCC1=O | -2.31% (inactive) | 

SMILES | max response | Potency
COc1ccc2c(c1)C13CCCCC1C(C2)N(C)CC3 (stereo not given) | 9.94% (inactive) | 
c1ccc2cc(CC3=NCCN3)ccc2c1 | 5.44% (inactive) | 
CC(N)Cc1c[nH]c2ccc(O)cc12 (stereo not given) | 20.7% (inactive) | 
NC(=O)COc1c(F)cc(SCCNS(=O)(=O)c2ccccc2)cc1F | 9.54% (inactive) | 
NCC(O)c1cc(O)c(O)cc1F (stereo not given) | 20.1% (inactive) | 
NC(=O)c1cc(N2CC2)c([N+](=O)[O-])cc1[N+](=O)[O-] | 5.78% (inactive) | 
N[C@@]1(C(=O)O)CC[C@@H](C(=O)O)C1 | 13.5% (inactive) | 
C=CCN1CC[C@]23c4c5ccc(O)c4O[C@H]2/C(=N/NC(=O)c2ccccc2)CC[C@@]3(O)[C@H]1C5 | 8.77% (inactive) | 
Ic1ccccc1CNC1C2CCN(CC2)C1C(c1ccccc1)c1ccccc1 (stereo not given) |  | 1.78 µM (active)
NCCc1c[nH]c2ccc(C(N)=O)cc12 | 47.6% (inactive) | 
C[N+]1(C)CCN(c2ccccc2)CC1 | -6.92% (inactive) | 
C=CCN1CCc2cccc3c2[C@H]1Cc1ccc(O)c(O)c1-3 |  | 1.12 µM (active)
CCCN(CCC)CCc1ccc(O)c(O)c1 | 12.9% (inactive) | 
CCCN1CCc2cc(O)cc3c2[C@H]1Cc1ccc(O)c(O)c1-3 |  | 2.51 µM (active)
C[N+]1(C)C2CCC1CC(OC(=O)c1c[nH]c3ccccc13)C2 (stereo not given) | -2.89% (inactive) | 
COc1ccc2[nH]cc(CCN)c2c1 | 15.8% (inactive) | 
C=CCN1CC[C@]23c4c5ccc(O)c4O[C@@H]2/C(=N/N=C2\CC[C@@]4(O)C6Cc7ccc(O)c8c7[C@@]4(CCN6CC=C)[C@@H]2O8)CC[C@@]3(O)C1C5 |  | 1 µM (active)
C=CCN1CCC23c4c5ccc(O)c4O[C@H]2C(=O)CC[C@@]3(O)C1C5 (stereo not given in full) | 7.07% (inactive) | 
NCCCP(=O)(O)O | -9.88% (inactive) | 
CCCN1CCC[C@@H](c2cccc(O)c2)C1 | 21.7% (inactive) | 
